For some assays here: Potency and affinity values are given separately.
What was measured:
Design in all cases: scale not given: direction of the effect not stated beside the values
[1] = target: Protein translocase subunit SecA (Escherichia coli (strain K12)) (UniProt P10408); assay: Assay to Identify E. coli SecA ATPase Inhibitors; assay type: functional; conditions: 30 µM
[2] = target: T1, Ubiquitin-activating enzyme e1, putative (Leishmania donovani (strain BPK282A1)) (UniProt E9BSI1); assay: Leishmania donovani Ubiquitin Activating Enzyme (LdE1); assay type: functional; conditions: 30 µM
T1 sequence (whole entry): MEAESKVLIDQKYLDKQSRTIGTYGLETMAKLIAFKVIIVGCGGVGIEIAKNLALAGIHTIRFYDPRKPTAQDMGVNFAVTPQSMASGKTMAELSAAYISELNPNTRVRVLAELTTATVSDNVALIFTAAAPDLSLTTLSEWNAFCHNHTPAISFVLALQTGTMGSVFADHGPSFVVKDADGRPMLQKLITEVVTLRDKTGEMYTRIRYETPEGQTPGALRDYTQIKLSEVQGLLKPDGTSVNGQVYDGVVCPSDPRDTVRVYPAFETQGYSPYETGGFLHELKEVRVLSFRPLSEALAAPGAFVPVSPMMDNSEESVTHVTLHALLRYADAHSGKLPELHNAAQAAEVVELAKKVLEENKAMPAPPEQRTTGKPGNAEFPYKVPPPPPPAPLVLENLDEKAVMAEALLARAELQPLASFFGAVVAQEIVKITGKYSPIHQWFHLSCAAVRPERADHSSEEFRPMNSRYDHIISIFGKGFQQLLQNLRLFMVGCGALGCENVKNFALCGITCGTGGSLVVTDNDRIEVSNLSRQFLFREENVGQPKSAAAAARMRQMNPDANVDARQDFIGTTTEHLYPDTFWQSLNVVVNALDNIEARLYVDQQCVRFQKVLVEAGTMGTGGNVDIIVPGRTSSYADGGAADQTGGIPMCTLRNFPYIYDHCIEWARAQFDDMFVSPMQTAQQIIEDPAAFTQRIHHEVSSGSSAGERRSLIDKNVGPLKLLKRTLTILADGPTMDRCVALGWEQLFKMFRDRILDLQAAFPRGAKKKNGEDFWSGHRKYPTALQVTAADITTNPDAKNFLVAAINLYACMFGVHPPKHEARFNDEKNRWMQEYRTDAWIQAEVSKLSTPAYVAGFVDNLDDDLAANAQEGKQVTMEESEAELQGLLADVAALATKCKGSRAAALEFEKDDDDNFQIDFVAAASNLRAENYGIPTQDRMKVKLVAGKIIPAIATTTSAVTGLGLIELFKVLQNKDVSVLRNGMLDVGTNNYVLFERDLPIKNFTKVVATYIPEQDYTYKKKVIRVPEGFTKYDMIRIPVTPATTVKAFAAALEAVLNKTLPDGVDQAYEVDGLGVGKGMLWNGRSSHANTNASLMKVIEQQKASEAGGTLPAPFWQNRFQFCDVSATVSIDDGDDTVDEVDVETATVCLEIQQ

[3] = target: AMP-activated protein kinase, AMPK (Homo sapiens) (UniProt P54646+O43741+P54619+Q9UGJ0+Q9Y478+Q13131+Q9UGI9); assay: AMP-dependent Kinase enzyme assay. An in vitro enzyme assay that detects ADP turnover that is directly proportional to AMPK activity. This uses naive AMPK that is activated during the assay with MK-8722; assay type: functional; conditions: 30 µM
[4] = target: Sialic acid-binding Ig-like lectin 9 (Homo sapiens) (UniProt Q9Y336); assay: Hs-Siglec9 ALPHAscreen SOP 20170721; conditions: 10 µM
Trypanosoma cruzi = assay: Trypanosoma cruzi phosphomannomutase and mannose-1-phosphate guanylyltransferase assay; assay type: functional; conditions: 10 µM
[5] = target: T2, Arginase-2, mitochondrial (Homo sapiens) (UniProt P78540); assay: in vitro enzyme assay to detect the production of urea directly proportional to the activity of Arginase II; assay type: functional; conditions: 33.3 µM; further: in the data most compounds retested in dose-response had high values
T2 sequence (whole entry): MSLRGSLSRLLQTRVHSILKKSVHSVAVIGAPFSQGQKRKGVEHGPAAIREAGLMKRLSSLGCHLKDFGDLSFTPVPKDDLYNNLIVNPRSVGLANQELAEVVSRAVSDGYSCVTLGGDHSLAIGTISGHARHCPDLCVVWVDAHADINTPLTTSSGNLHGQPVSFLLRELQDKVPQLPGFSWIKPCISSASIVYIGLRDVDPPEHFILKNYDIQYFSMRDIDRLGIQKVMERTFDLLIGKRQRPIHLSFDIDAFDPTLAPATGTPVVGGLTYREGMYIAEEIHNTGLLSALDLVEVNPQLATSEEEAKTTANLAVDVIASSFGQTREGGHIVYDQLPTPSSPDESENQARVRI

[6] = target: T3, Proteasome subunit beta (Trypanosoma cruzi) (UniProt O96673); assay: Trypanosoma cruzi proteasome chymotrypsin-like activity (TcProtChymo) assay.; further: in the data most compounds retested in dose-response had high values; assay type: functional; conditions: 9.37 µM
T3 sequence (whole entry): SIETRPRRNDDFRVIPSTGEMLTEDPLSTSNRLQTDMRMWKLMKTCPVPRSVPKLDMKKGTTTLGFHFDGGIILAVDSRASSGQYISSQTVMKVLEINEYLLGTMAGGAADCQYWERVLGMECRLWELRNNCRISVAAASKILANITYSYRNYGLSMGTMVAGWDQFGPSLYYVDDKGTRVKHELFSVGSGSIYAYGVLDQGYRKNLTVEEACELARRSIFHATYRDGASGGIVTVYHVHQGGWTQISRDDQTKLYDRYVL

Homo sapiens = species on record: Homo sapiens; assay: To identify inhibition of the IFN signalling (Jak-Stat) pathway via expression of an eGFP reporter gene under the control of an IFN-stimulated response element (ISRE) containing MxA promoter.; assay type: functional; conditions: 30 µM
[7] = target: T4, Tyrosyl-tRNA synthetase, putative (Trypanosoma cruzi (strain CL Brener)) (UniProt Q4DSP6); assay: Trypanosoma cruzi tyrosyl tRNA synthetase (TcYRS) _High Tyrosine SOP; assay type: functional; conditions: 30 µM; further: in the data most compounds retested in dose-response had high values
T4 sequence (whole entry): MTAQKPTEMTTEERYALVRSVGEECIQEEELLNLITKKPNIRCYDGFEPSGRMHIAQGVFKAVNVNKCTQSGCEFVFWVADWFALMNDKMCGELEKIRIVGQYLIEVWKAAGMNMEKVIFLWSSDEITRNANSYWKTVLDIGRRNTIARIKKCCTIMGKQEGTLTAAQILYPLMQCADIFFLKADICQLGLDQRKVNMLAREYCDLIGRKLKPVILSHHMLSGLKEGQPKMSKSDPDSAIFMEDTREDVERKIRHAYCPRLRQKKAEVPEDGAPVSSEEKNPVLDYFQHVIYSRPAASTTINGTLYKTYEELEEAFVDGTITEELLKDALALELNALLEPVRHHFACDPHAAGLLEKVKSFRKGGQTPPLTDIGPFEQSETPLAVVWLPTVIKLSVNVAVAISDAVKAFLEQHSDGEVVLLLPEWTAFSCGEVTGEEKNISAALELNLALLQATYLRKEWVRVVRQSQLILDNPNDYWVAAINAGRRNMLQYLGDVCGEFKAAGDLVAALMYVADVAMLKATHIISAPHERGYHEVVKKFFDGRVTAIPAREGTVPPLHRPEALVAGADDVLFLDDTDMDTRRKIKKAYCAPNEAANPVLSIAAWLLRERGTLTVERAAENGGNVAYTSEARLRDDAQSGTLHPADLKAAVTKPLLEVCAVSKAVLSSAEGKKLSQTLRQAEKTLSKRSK

[8] = target: T4, Tyrosyl-tRNA synthetase, putative (Trypanosoma cruzi (strain CL Brener)); assay: Trypanosoma cruzi tyrosyl tRNA synthetase (TcYRS) SOP; assay type: functional; conditions: 30 µM
[9] = target: Chromo domain-containing protein 1 (Saccharomyces cerevisiae (strain ATCC 204508 / S288c) (Baker's yeast)) (UniProt P32657); assay: ScCHD-1 Enzyme Inhibition Assay; assay type: functional; conditions: 30 µM; further: in the data most compounds retested in dose-response had high values
Chain of Chromo domain-containing protein 1 (Saccharomyces cerevisiae (strain ATCC 204508 / S288c) (Baker's yeast)) (P32657 whole entry, the tested form may be a part): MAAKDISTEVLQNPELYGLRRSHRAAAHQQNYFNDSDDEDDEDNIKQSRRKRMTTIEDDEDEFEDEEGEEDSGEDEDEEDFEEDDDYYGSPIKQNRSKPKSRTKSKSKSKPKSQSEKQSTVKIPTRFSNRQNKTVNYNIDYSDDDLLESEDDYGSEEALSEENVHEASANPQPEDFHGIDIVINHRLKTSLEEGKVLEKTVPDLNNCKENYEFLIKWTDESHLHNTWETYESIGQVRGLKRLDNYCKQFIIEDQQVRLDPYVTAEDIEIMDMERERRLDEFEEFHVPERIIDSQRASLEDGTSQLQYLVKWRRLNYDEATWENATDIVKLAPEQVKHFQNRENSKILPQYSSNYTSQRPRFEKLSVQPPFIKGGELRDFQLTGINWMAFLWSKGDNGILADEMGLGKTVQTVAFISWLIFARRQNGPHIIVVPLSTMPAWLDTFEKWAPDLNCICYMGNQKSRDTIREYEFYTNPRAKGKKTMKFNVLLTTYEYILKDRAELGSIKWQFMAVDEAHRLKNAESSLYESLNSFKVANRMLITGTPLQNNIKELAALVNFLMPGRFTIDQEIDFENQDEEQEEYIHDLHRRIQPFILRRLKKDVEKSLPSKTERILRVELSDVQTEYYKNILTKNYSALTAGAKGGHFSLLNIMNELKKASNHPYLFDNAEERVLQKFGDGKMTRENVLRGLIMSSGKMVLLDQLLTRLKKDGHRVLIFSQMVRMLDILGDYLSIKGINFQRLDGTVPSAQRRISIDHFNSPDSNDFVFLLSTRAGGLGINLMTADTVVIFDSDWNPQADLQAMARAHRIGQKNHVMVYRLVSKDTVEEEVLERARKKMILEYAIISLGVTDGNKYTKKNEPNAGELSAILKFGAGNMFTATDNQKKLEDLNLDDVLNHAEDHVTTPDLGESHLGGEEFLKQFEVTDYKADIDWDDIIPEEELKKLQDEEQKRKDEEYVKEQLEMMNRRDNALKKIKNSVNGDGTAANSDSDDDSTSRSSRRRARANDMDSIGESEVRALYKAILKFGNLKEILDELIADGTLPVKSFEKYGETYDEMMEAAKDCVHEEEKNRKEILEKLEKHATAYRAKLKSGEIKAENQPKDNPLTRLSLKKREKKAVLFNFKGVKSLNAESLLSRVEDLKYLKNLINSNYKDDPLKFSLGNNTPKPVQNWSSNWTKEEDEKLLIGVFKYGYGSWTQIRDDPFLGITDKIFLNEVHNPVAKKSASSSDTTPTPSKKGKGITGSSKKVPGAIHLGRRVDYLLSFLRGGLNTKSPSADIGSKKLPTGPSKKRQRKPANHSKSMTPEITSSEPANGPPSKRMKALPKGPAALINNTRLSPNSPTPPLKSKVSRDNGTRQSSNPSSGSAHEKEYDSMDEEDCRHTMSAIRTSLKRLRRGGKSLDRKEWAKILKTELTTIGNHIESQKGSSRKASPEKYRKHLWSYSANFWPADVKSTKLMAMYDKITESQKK

Chain of Sialic acid-binding Ig-like lectin 9 (Homo sapiens) (Q9Y336 whole entry): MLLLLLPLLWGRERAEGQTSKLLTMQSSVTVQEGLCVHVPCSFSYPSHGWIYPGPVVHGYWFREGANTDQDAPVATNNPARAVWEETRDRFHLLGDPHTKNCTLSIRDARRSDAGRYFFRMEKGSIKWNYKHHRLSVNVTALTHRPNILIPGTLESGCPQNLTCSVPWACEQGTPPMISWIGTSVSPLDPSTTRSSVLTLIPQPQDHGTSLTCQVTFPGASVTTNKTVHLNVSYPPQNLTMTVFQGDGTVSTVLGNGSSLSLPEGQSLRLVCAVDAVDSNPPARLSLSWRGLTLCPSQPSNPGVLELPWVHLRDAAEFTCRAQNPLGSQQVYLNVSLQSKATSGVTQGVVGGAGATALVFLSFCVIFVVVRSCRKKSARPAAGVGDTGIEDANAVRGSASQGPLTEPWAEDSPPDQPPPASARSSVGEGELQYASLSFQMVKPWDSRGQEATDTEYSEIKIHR
Chain of Protein translocase subunit SecA (Escherichia coli (strain K12)) (P10408 whole entry): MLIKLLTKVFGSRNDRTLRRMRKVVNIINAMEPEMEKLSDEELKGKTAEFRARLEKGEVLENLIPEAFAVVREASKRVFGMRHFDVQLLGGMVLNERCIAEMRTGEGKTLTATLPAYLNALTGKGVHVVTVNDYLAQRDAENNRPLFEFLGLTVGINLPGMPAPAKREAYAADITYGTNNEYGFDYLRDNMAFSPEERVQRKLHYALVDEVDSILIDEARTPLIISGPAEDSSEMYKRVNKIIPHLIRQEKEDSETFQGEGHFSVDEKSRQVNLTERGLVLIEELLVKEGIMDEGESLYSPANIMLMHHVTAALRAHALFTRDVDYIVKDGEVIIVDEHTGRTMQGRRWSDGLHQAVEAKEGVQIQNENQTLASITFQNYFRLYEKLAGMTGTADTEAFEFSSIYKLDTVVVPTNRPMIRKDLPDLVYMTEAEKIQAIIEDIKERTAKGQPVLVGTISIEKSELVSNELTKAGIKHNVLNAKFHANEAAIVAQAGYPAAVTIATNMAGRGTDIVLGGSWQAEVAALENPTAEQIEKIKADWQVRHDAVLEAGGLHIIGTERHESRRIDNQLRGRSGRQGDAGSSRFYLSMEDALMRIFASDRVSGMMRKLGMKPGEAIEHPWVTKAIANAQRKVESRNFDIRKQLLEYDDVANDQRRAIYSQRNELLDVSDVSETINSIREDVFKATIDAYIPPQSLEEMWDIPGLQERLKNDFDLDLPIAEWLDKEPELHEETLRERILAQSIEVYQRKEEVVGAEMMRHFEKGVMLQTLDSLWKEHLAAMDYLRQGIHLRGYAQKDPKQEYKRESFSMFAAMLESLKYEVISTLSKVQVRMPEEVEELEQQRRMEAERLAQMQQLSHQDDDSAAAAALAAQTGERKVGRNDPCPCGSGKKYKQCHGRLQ

| SMILES | Percent Effect [1] [%] | Percent Effect [2] [%] | Percent Effect [3] [%] | Percent Effect [4] [%] | Percent Effect (Trypanosoma cruzi) [%] | Percent Effect [5] [%] | Percent Effect [6] [%] | Percent Effect (Homo sapiens) [%] | Percent Effect [7] [%] | Percent Effect [8] [%] | Percent Effect [9] [%] |
| --- | --- | --- | --- | --- | --- | --- | --- | --- | --- | --- | --- |
| O=C(Cc1ccc(F)cc1)N1CCCCC1c1ccn2ccnc2n1 (stereo not given) | -2.25 | -1.35 | 14.8 | 2.79 | -2.96 | -1.16 | 9.83 | 10.1 | 0 | -1.3 | -17.6 |
| COc1ccc(-c2nnc(SCC(=O)NCC(C)C)[nH]2)c(OC)c1 | -5.51 | 18.4 | 1.07 | -1.8 | 4.97 | 4.73 | 15.8 | 12.1 | 3.19 | 18.2 | -1.07 |
| Cc1ccc(NS(=O)(=O)c2cc3c(c(C(=O)O)c2)OCCO3)c(F)c1 | -10.1 | 13.2 | -8.4 | 15.9 | 10.6 | 1.08 | 11.2 | -1.31 | 2.46 | 13.6 | -9.81 |
| CN(Cc1nnc(C2CC2)n1C)C1CCN(Cc2ccc(F)cc2)C1 (stereo not given) | -0.349 | 18.9 | -8.58 | 2.26 | 0.283 | -8.02 | 13 | 5.85 | -1.48 | 18.5 | -10.5 |
| CS(=O)(=O)Cc1ccc(CNC(=O)c2cccnc2O)cc1 | -1.42 | 13.9 | 8.18 | 5.03 | -5.64 | 1.94 | 22.3 | 17.9 | 3.12 | 7.59 | -7.98 |
| CCOCC1CN(Cc2ccoc2)Cc2nn(CC3CC3)cc21 (stereo not given) | -7.41 | -2.7 | 4.81 | -1.13 | -3.52 | 0 | 3.3 | 5.53 | -7.92 | 6.1 | 0.75 |
| CCC(CO)N(Cc1ccccn1)C(=O)c1ccc2c(c1)CCO2 (stereo not given) | -5.75 | 10.7 | -10.8 | 36.5 | 7.89 | 15.6 | 13.4 | 12.5 | 0.546 | 16.1 | -5.21 |
| CSc1cc2c(cc1NC(=O)NCC(C)(C)C(N)=O)OCCO2 | -3.46 | 0 | 0.42 | -2.41 | -3.91 | -28.8 | 12.8 | -6.09 | -27.7 | 6.1 | 0.589 |
| CN(C)C[C@H]1OC[C@@H]2CCN(C(=O)c3cccn3C)C[C@@H]21 | -3.89 | 0 | -8 | 19.3 | 4.59 | 9.18 | 6.44 | 4.8 | 6.45 | 13.6 | -6.04 |
| Cc1noc(CN(Cc2ccc3c(c2)OCO3)Cc2ccc(C)o2)n1 | -2.53 | 13.5 | -9.33 | -9.31 | -5.75 | 3.21 | 13.3 | 27.4 | 8.37 | 13.6 | -6.37 |

Source: ChEMBL document CHEMBL3988442, “University of Dundee, Small-Polar-MMV Screening Library” (2021)
